Shown are actives, neighbours in structure and some others; about 2.3% of the full set was active somewhere.
CHO-K1 Ca PAM = nonselective calcium activators in parental CHO-K1 cells, primary screen, counter-screen for M1 PAM project, cell-based, Fluo-8 calcium fluorescence, full deck, 1536-well. ATP EC20; 0% at ATP EC20, 100% at ATP max. activation, % at 3 µM. hit rate 0.02% among 360,000. AID 602247, 2012;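 active = activation above the run cutoff, the mean activation of all test compounds plus 3 SD, cut at about 40% in these data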;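 also: peak over basal fluorescence ratio in a 140 s read after ATP addition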
M1 ag parental = counter-screen for M1 agonists: effect in parental CHO-K1 cells | activation, % at 3 µM | hit rate 0.48% among 360,000 | Fluo-8 calcium fluorescence; scaled to maximal ATP response, vehicle zero; in the data active = activation above about 15%;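 also: untransfected CHO-K1 host cells lacking M1 receptor as counterscreen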
CHRM1 agonist = human M1 muscarinic receptor agonists, primary screen, Fluo-8 calcium fluorescence, CHO-K1 cells, HTS; CHO-K1 hM1, agonist mode; 0% DMSO, 100% acetylcholine EC100; hit rate 0.33% among 360,000; Muscarinic acetylcholine receptor M1 (Homo sapiens), P11229; activation, % at 3 µM; AID 588814, 2011;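 active = activation above the run's mean compound activation plus 3 SD, cut at about 16% in these data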;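 also: peak over basal fluorescence ratio within a 140 s kinetic read after compound addition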
Target sequence (P11229 whole entry, looked up): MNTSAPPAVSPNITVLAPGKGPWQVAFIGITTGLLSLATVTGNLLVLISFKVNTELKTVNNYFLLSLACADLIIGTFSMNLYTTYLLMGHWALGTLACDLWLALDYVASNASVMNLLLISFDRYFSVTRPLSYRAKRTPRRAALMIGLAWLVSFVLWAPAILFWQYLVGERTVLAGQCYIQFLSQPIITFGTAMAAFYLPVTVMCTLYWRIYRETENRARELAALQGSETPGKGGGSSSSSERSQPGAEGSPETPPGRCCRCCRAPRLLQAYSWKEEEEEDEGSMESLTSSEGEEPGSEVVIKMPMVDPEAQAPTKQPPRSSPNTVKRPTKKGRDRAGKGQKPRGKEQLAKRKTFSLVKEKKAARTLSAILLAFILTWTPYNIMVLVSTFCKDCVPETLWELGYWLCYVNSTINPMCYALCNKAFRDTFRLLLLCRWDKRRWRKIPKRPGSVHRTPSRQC
M1 antag = human M1 muscarinic receptor antagonists, primary screen, CHO-K1 cells, Fluo-8 calcium fluorescence, 1536-well | Muscarinic acetylcholine receptor M1 (Homo sapiens), P11229 | CHO-K1 hM1, ACh EC80 antagonist | inhibition, % at 3 µM | hit rate 1.3% among 360,000;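 active = percent inhibition above its own plate's cutoff, namely the mean of that plate's compound wells plus 3 SD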;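 also: peak over basal fluorescence ratio during 140 s after agonist addition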
CHRM1 PAM = human M1 muscarinic receptor positive allosteric modulators, primary screen, CHO-K1 cells, Fluo-8 calcium fluorescence, 1536-well. Muscarinic acetylcholine receptor M1 (Homo sapiens), P11229. CHO-K1 hM1, ACh EC20; 0% = ACh EC20, 100% = maximal ACh. activation, % at 3 µM. hit rate 0.088% among 360,000; in the data active = activation above about 19%, passing the limit was not always enough
CHO-K1 Ca antag = counter-screen for M1 antagonists: effect in parental CHO-K1 cells; inhibition, % at 3 µM; ATP-induced calcium, Fluo-8 fluorescence; hit rate 0.6% among 360,000; AID 602250;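 active = inhibition above a per-plate cutoff, the plate's mean sample inhibition plus 3 SD, cut at about 24% in these data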
Each line names hits and unclear results; the compound was inactive in the other large screens.

COc1cc(NC(=O)NNC(=O)c2cc3occc3n2C)cc(OC)c1OC	none
CC1CCN(CCCOc2ccc(OCc3ccccc3)cc2)CC1	M1 antag 43
NC(=S)N=Nc1c(O)n(Cc2ccccc2)c2ccccc12	none
Cc1ccc(CN(C(=O)CNC(=O)c2cccs2)C(C(=O)NCC2CCCO2)c2ccccc2)cc1 (stereo not drawn)	M1 antag 43
CCOc1ccc(-c2n[nH]c(C)c2Oc2ccc(OC)cc2)c(O)c1	CHO-K1 Ca antag 24.3
Cc1cc(C)cc(NS(=O)(=O)c2cc(Br)cnc2N)c1	none
COc1ccc(C(=O)/C=C2\Sc3ccccc3N2C)cc1	none
COCCOC(=O)c1[nH]c2c(c1C)C(=O)CC(c1ccc(N(C)C)cc1)C2 (stereo not drawn)	M1 ag parental 16.5
CCOC(=O)C1CCN(S(=O)(=O)c2ccc(C)c(C)c2)CC1	M1 ag parental 17
CCc1nc2ccc(C(=O)N(C)C(C)C)cn2c1N(CCC(C)C)CCN(C)C	none
Cc1[nH]nc(-c2ccc(OCc3cnn(-c4ccccc4)c3)cc2O)c1Oc1ccc(F)cc1	none
O=C(NCCN1CCCCC1)/C(=C/c1ccco1)NC(=O)c1ccccc1	CHRM1 PAM 31
CCOC(=O)c1ccc(NC(=O)c2ccc(CN3CCc4ccccc4C3)cc2)cc1	none
CN(C)c1ccc(NC(=O)c2cccc(C(=O)Nc3ccc(N(C)C)cc3)n2)cc1	CHO-K1 Ca antag 28
O=C1CSC(c2ccccc2)N1CC(O)c1ccc([N+](=O)[O-])cc1 (stereo not drawn)	none
Oc1ccc(N=Nc2ccc3c(c2)OCCO3)c2ncccc12	M1 ag parental 17, M1 antag 32
CCN(CC)c1ccc(/C=C/c2cc(-c3ccccc3)c3ccccc3n2)cc1	CHRM1 agonist 18.0, M1 antag 36.3
COc1ccc(C2SCC(=O)N2c2ccc(OC)cc2)cc1 (stereo not drawn)	none
COc1ccccc1CNC(=O)CCNS(=O)(=O)c1ccc2[nH]c(=O)oc2c1	none
COc1ccc(OCc2n(CC(=O)OC3CC(C)CCC3C(C)C)c3ccccc3[n+]2C)cc1 (stereo not drawn)	M1 antag 39
CCOC(=O)c1ccc(NC(=O)c2ccc(C)c(S(=O)(=O)N3CCOCC3)c2)cc1	M1 antag 51, CHO-K1 Ca antag 30
COc1ccccc1NC(=O)c1ccccc1C(=O)Nc1ccccc1OC	none
COc1ccc(NC(=O)C2(C)CCCN2C(=O)C(C)C)cc1OC (stereo not drawn)	none
O=C(O)CSc1cn(Cc2ccccc2)c2ccccc12	none
CC(C)(C)N(CC#CCC(O)(c1ccccc1)c1ccccc1)CCO	none
CCOC(=O)c1c(C(C)(C)C)oc2ccc(OCC#N)cc12	M1 antag 28
CCOc1ccc(C(=O)Nc2cc(-c3nc4ccccc4[nH]3)ccc2Cl)cc1[N+](=O)[O-]	M1 antag 36.9, CHO-K1 Ca antag 25.8
Nc1c(C(=O)CSc2n[nH]c(-c3ccccc3)n2)c(=O)[nH]c(=O)n1C1CC1	CHRM1 PAM 29
COc1ccccc1CCN1CCCC(CN(C)C(=O)c2ccoc2)C1 (stereo not drawn)	M1 antag 43.7
CCCN(CCC)CCCNC(=O)c1ccc2c(c1)N(CC)C(=O)c1ccccc1S2=O (stereo not drawn)	M1 antag 44
C#CCOC(=O)CCCC(=O)NCCCCCCCC	none
O=C(c1ccc(CNS(=O)(=O)c2ccc(Br)cc2)cc1)N1CCCCCC1	none
CCCCn1c2ccc(F)cc2c2nnc(SCCN3CCOCC3)nc21	none
COc1ccccc1N1CCN(C2=Nc3cccc4cccc2c34)CC1	M1 antag 89
Cc1occc1C(=O)N1CCCC(CCC(=O)NCc2ccc(F)c(F)c2)C1 (stereo not drawn)	none
CN(C)C1=NC[C@H](Cc2ccccc2)N1CCCC1CCCC1	none
CN(C)CCCNC(=O)C[C@H]1C[C@H](C(=O)N2CCCCC2)[C@@]2(C)c3[nH]c4cc(CCC(=O)N(C)C)ccc4c3CCN2C1=O	none
O=C(CN1CCN(CC(=O)c2ccc(Cl)cc2)CC1)c1ccc(Cl)cc1	none
COc1cccc2cc(C(=O)c3ccc([N+](=O)[O-])cc3)oc12	none
CN1CCCN=C1COC(=O)C(O)(c1ccccc1)C1CCCCC1 (stereo not drawn)	M1 antag 99.0
CN1/C(=C\C(=O)COC(=O)Cn2nnc(-c3ccccc3)n2)C(C)(C)c2ccccc21	CHO-K1 Ca antag 24
O=C(NCCc1ccccc1F)N[C@@H](Cc1ccccc1)C(=O)O	none
Cc1ccc(NC(=O)COC(=O)c2oc3ccccc3c2C)cc1S(=O)(=O)N1CCOCC1	none
O=S(=O)(c1ccc(SCc2ccccc2F)nc1)N1CCCC1	none
CCOc1ccc(C(=O)Nc2nnc(SCC(=O)NCC3CCCO3)s2)cc1OCC (stereo not drawn)	none
CCOC(=O)C1CCCN(C(=O)Nc2cccc(Cl)c2)C1 (stereo not drawn)	CHRM1 agonist 54.8
O=C(NN1C(=O)C2C3c4ccccc4C(c4ccccc43)[C@@H]2C1=O)c1ccccc1 (stereo partly drawn)	none
CCCCNC(=O)C1(C)CCC(=O)N1CCOC (stereo not drawn)	CHO-K1 Ca antag 33.2
CCN(CC)C1=CC2=CC(=C(C#N)C#N)CCC2CC1 (stereo not drawn)	M1 ag parental 99, CHRM1 agonist 230, M1 antag 63, CHO-K1 Ca antag 67
O=C(NNC(=S)NC(=O)c1ccco1)c1ccc(F)cc1	M1 ag parental 24
CCCS(=O)(=O)NC(=O)C1(C)CCN(C(=O)c2ccccc2Br)C1 (stereo not drawn)	CHRM1 PAM 26.6
Cc1noc(NS(=O)(=O)c2ccc(NC(=O)c3ccc(Cl)c(S(=O)(=O)N(C)c4ccccc4)c3)cc2)c1C	none
